# Source: PubChem BioAssay (The Scripps Research Institute Molecular Screening Center)
# Sampled rows, rich in hits. Any-hit rate of the full collection: about 2.4%.
# PLC-gamma1 inh: blocks human PLC-gamma1 enzyme activity | P19174 | purified PLC-gamma1, fluorogenic substrate, fluorescence | inhibition, % at 12.2 µM | actives 0.84% (n = 370,000) | AID 720700
# LEDGF integ inh: blocks HIV-1 LEDGF/p75-dependent DNA integration; AID 743269; inhibition, % at 3.7 µM; TR-FRET IN-LEDGF/p75 DNA integration, Eu/Cy5; actives 0.64% (n = 370,000);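 active means inhibition above the screen-wide mean plus 3 SD, cut at about 13% in these data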;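 further: signal is the Cy5 over europium emission ratio at 671 and 618 nm; 0% = plate median of compound wells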
# PLCb3 inh: PLC-beta3 (human) inhibition, primary screen; actives 0.18% (n = 370,000); inhibition, % at 12.2 µM; AID 720704; Purified PLC-beta3, fluorogenic substrate, fluorescence; Q01970; in the data active means inhibition above about 11%;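 further: 0% = median of compound wells on plate and 100% = full blocker control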
# Target sequence (Q01970 whole entry, looked up): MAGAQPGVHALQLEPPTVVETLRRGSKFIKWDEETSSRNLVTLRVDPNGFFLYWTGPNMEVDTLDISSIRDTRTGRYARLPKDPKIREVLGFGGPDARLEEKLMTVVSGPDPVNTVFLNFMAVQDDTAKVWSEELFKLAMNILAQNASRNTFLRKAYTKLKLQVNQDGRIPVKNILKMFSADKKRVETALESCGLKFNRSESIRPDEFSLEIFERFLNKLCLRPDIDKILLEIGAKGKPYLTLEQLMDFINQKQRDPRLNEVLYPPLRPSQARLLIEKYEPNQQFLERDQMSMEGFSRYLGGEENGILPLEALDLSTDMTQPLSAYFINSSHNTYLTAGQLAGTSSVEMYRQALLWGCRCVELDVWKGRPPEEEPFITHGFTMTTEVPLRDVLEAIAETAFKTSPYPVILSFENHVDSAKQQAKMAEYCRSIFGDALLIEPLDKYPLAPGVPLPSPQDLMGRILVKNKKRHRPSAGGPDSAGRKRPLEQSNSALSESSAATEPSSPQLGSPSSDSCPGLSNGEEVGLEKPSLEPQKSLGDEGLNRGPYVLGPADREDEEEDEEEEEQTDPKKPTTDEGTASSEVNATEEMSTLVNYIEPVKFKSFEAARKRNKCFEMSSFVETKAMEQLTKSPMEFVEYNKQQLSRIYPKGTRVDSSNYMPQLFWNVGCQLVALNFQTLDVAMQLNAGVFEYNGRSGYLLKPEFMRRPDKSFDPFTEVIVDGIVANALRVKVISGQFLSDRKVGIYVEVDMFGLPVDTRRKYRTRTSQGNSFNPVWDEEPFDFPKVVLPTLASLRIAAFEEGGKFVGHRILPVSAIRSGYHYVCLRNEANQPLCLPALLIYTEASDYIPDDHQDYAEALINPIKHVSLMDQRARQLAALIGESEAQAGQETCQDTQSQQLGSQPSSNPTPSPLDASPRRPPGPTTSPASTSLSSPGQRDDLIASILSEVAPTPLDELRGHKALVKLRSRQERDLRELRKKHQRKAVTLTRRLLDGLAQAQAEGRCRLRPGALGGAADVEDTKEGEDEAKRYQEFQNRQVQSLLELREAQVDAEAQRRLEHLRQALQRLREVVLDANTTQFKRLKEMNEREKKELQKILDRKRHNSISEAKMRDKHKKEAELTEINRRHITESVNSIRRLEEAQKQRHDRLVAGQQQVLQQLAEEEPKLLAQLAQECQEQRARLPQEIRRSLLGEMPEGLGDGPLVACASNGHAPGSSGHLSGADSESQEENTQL
# MBD2 DNA inh: blocks human MBD2 binding to methylated DNA; Q9UBB5; TR-FRET, MBD2 binding to methylated oligonucleotide; inhibition, % at 4.4 µM; actives 0.31% (n = 370,000); in the data active means inhibition above about 13%
# UHRF1 MBD2 ctr: human UHRF1 methylated DNA binding inhibitors. Q96T88. UHRF1 binding to methylated oligo, TR-FRET. inhibition, % at 4.4 µM. actives 0.75% (n = 370,000); in the data active means inhibition above about 21%;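 further: UHRF1 SRA domain binding a hemimethylated CpG hairpin DNA probe; 0% = median of test compound wells and 100% = reference inhibitor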
# PLCgamma1 ctr: PLC-gamma1 inhibition, counter-screen for PLC-beta3 hits; shares compounds with PLC-gamma1 inh; purified PLC-gamma1, fluorogenic substrate, fluorescence; inhibition, % at 12.3 µM; actives 3.1% (n = 3,300)
# PLCbeta3 conf: confirmation of human PLC-beta3 inhibitors | purified PLC-beta3, fluorogenic substrate fluorescence | inhibition, % at 12.3 µM | actives 1% (n = 3,300) | shares compounds with PLC-gamma1 inh; in the data active means inhibition above about 11%
# * marks the source's active call; other numbers are inactive results; / = not tested or not shown. Unless noted, no stated cut-off is given here; in the data, active means inhibition above about 9.5%; inactive means the rest.
SMILES,PLC-gamma1 inh,LEDGF integ inh,PLCb3 inh,MBD2 DNA inh,UHRF1 MBD2 ctr,PLCgamma1 ctr,PLCbeta3 conf
CCOc1cc(C(c2c(C)[nH][nH]c2=O)c2c(C)[nH][nH]c2=O)cc([N+](=O)[O-])c1O,7.4,-1.1,-4.2,-9.0,-10.6,/,/
C/C=C/c1ccccc1OCCCN1CCC(C(O)(c2ccccc2)c2ccccc2)CC1,13.0*,5.9,3.9,-1.6,-0.9,1.0,2.5
CCCCNS(=O)(=O)/C=C/c1ccc(F)cc1CNC(=O)OC(C)(C)C,1.9,1.3,0.9,2.5,-1.9,/,/
CCC[C@H]1[C@@H](NC(=O)C#Cc2ccccc2)CC[C@@]23CCCN2C(=O)CCC[C@@H]13,0.6,0.7,2.6,-3.2,-0.6,/,/
Nn1c(SCC(=O)Nc2cccc3ccccc23)nnc1-c1n[nH]c2c1CCC2,-0.1,7.4,3.6,0.8,-2.4,/,/
CCC(=O)NCCc1nc2ccccc2n1Cc1ccc(C)cc1,19.3*,3.8,-1.8,-0.9,0.6,-8.2,-4.8
CCCCC(=O)Nc1ccc(C(=O)c2ccccc2)cc1,-0.4,-1.3,-5.9,4.2,3.8,/,/
COc1ccc(N2CC(C(=O)N[C@@H](C)C(=O)NCc3ccccc3OC)CC2=O)cc1 (stereo partly drawn),9.8*,-1.3,-11.9,11.3,2.3,-1.3,0.7
COC[C@@H]1CCCN1c1ccc2c(c1)O[C@@H]1CCN(C1)S2(=O)=O,-3.6,0.7,-1.6,7.3,9.0,/,/
CCN1CCN(Cc2ccc(NC(=O)c3cccc(-c4ccc5nc(NC(=O)C6CC6)sc5n4)c3)cc2C(F)(F)F)CC1,-12.5,-1.0,-9.6,2.2,-1.1,/,/
COc1ccccc1OCC(=O)Nc1oc(-c2ccccc2)c(-c2ccccc2)c1C#N,-17.9,-2.3,-21.9,-2.9,0.5,/,/
O=[N+]([O-])c1ccc(N2CCN(Cc3ccc([N+](=O)[O-])o3)CC2)cc1,9.8*,2.4,-0.2,-8.0,-4.2,0.7,1.7
CC(C)CNS(=O)(=O)CC1NCc2cc3c(cc21)OCO3 (stereo not drawn),-1.1,1.3,-2.1,1.5,0.6,/,/
O=S1(=O)CC2c3ccc(F)cc3CN2CN1Cc1ccccc1 (stereo not drawn),-3.1,-0.7,-6.0,0.7,-3.3,/,/
Cc1cc2oc(=O)c3c(c2cc1OC(=O)c1ccco1)CCCC3,-9.1,-1.8,-2.7,-4.1,-1.6,/,/
Cc1ccccc1-c1nnn(Cc2ccc(F)cc2Cl)n1,10.7*,6.0,2.0,-3.8,5.4,-9.4,-7.5
CCC(NC(=O)NCc1ccccc1)(C(F)(F)F)C(F)(F)F,2.0,-1.4,4.4,-6.1,-1.2,/,/
CCC(=O)Nc1ccc(C(=O)NNC(=O)COc2cc(C)ccc2C)cc1,6.6,2.7,12.0*,-4.0,1.9,-4.5,-4.6
O=C(CCS(=O)(=O)c1ccccc1)Nc1cc(Cl)ccc1F,3.8,4.3,1.8,3.4,-3.7,/,/
CC(=O)Nc1c(C)nn(-c2ccc(C)c(C)c2)c1C,9.6*,-1.4,2.1,-0.1,0.9,-4.5,-2.3
CN(CCc1ccccc1)C(=O)c1ccc(NC(=O)Cc2ccc(NC(=O)C3CCN(C(=O)C4CCCC4)CC3)cc2)cc1,10.3*,4.5,5.1,-9.8,0.2,6.6,3.0
O=C(COC(=O)c1cc(S(=O)(=O)N2CCOCC2)ccc1Cl)NC1CC1,2.4,-0.7,-2.4,-0.8,0.9,/,/
O=C(Nc1ccc(F)cc1F)c1c(C(F)(F)F)ccnc1Oc1ccccc1,11.1*,5.9,1.0,-4.6,14.2,-5.1,0.9
CCNC(=O)N(C)[C@H]1C[C@H]2c3[nH]c4c(-c5cccc(C)c5)cccc4c3CCN2C[C@H]1[C@H](C)O,-148.2,-1.2,-195.5,1.5,5.7,/,/
COC(=O)c1cccc(OC[C@@H](O)CN2CCC(C(O)(c3ccccc3)c3ccccc3)CC2)c1,11.4*,8.4,8.8,1.6,1.9,7.1,-3.8
SMILES,PLC-gamma1 inh,LEDGF integ inh,PLCb3 inh,MBD2 DNA inh,UHRF1 MBD2 ctr,PLCgamma1 ctr,PLCbeta3 conf
S=c1nc(-c2ccccc2)[nH]c2ccc(Br)cc12,1.9,1.3,-5.0,5.8,-2.2,/,/
CCOC(=O)c1c(NC(=O)CSc2nnc(C)o2)sc(C)c1C,9.7*,-0.9,-1.5,-2.2,4.8,-4.2,-0.7
O=C(Nc1c(-c2ccccc2)[nH][nH]c1=O)c1ccc(-c2ccccc2)cc1,-2.7,-1.9,-5.5,4.3,-6.4,/,/
Cc1cc(NC(=O)CSc2ccc3nnc(CCNC(=O)c4ccccc4)n3n2)no1,-5.1,-4.2,-2.3,-2.3,-0.9,/,/
COc1cc2c(c(OC)c1OC)-c1ccc(OC)c(=O)cc1C(NC(C)=O)CC2 (stereo not drawn),10.2*,3.9,6.2,-7.0,-1.5,-3.4,-3.0
O=C(CCCCCNC(=O)N1CCn2c1nc1ccccc12)NCc1ccc(F)cc1,11.2*,5.0,-0.1,-2.4,2.3,-5.1,-3.8
O=S(=O)(C/C(=C/CO)S(=O)(=O)c1ccccc1)c1ccccc1,9.7*,-0.3,4.2,5.6,-0.1,-3.5,0.6
CS/C(=C\[N+](=O)[O-])Nc1ccc(Cl)cc1,10.7*,-0.8,1.6,-0.5,4.2,-4.9,-4.2
Cc1ccccc1CN1CCCCC(NC(=O)Nc2ccccc2)C1=O (stereo not drawn),3.8,-0.1,3.0,-7.4,-4.4,/,/
CCOC(=O)[C@@]12CCCC=C1N(CCc1ccc(Cl)cc1)C(=O)[C@H]2CC(=O)NCC1CCCCC1,1.4,-0.8,-0.5,-0.8,-0.9,/,/
C[C@@H]1CN(S(=O)(=O)C(C)(C)C)[C@H](CCO)/C1=C\CCO,-0.6,-1.2,-4.0,2.1,0.1,/,/
CN(CCc1ccccc1)C(=O)c1ccc(NC(=O)Cc2ccc(NC(=O)C3CCN(C(=O)C4CC4)CC3)cc2)cc1,-1.1,-4.1,-0.4,-0.8,-2.9,/,/
COC(=O)c1sc(-c2ccccc2)cc1NC(=O)C1CC1,0.9,-3.5,-7.3,0.6,-2.9,/,/
COc1ccccc1-c1cc(N)n(S(=O)(=O)c2cccc3nsnc23)n1,11.8*,3.8,3.2,-1.8,0.2,-2.4,2.5
CCN(CC)C(=O)CC[C@@H]1CC[C@]2(CCCN(C(=O)c3cccnc3)C2)O1,1.6,4.0,4.1,2.6,-2.2,/,/
CN1CCC(=NNc2ccc(S(=O)(=O)N3CCOCC3)cc2[N+](=O)[O-])CC1,1.0,0.3,-4.5,-1.4,1.2,/,/
Cc1ccc(NS(=O)(=O)c2ccc(-c3cnc(C4CC4)o3)cc2)cc1,2.3,-2.0,-6.3,-4.0,0.5,/,/
O=C(Nc1ccccc1)C1CCN(C(=O)c2ccccc2)CC1,6.8,-3.1,11.6*,3.2,4.5,-7.6,-4.0
O=C(CC1Nc2cccc3cccc(c23)NC1=O)Nc1ccccc1 (stereo not drawn),-15.2,6.5,-20.3,-6.1,-7.5,/,/
CCn1c(SCC(=O)Nc2ccccc2OC)nc2ccccc2c1=O,11.1*,-1.2,4.5,-2.3,-2.9,-8.5,-5.1
